Laboratory results taken from PubChem BioAssay (NCI).
About 79,000 compounds went through this panel and 15% of them were active in at least one assay; those are over-represented in the sample as a whole. Activity calls are given as the source filed them. Rule as the data show it: active = growth inhibition above about 70%; inactive = the rest.

Assays:
[1] = NCI Yeast Anticancer Drug Screen. Data for the rad52 strain (AID 147);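 also: 0% = growth of vehicle-treated control cultures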; details: S. cerevisiae rad52 mutant growth inhibition, active compounds read high
Outline: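 Measured: yeast growth inhibition. System: strain with a defined DNA damage repair alteration. Reference: vehicle-treated control cultures.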

[2] = NCI Yeast Anticancer Drug Screen. Data for the wt1 strain (AID 149);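 also: 0% = growth of vehicle-treated wt1 cultures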; details: S. cerevisiae wt1 strain (SPY 50644) growth inhibition, active compounds read high
Outline: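 Readout: yeast growth inhibition, normalised to vehicle controls, in the wt1 strain exposed to test compounds.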

[3] = NCI Yeast Anticancer Drug Screen. Data for the rad50EPP+ strain (AID 151);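 also: 0% = growth of vehicle-treated control cultures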; details: S. cerevisiae rad50 mutant strain, active compounds read high
Outline: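 One strain with a rad50 alteration (rad50EPP+) was compound-treated, its growth then compared to that of vehicle controls.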

[4] = NCI Yeast Anticancer Drug Screen. Data for the mgt1 strain (AID 153); details: S. cerevisiae mgt1 mutant growth inhibition, active compounds read high
Outline: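 After exposure of the mgt1 yeast mutant to compound, growth was measured and reported as inhibition compared with vehicle controls.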

[5] = NCI Yeast Anticancer Drug Screen. Data for the rad50 strain (AID 155);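 also: 0% = growth of vehicle-only cultures of the same strain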; details: S. cerevisiae rad50 strain growth inhibition, active compounds read high
Outline: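 Compounds were tested on a yeast strain with an engineered DNA damage repair alteration; the reported value is growth inhibition normalised to vehicle treatment.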

[6] = NCI Yeast Anticancer Drug Screen. Data for the mec2-1 strain (AID 157); details: S. cerevisiae mec2-1 strain, active compounds read high
Outline: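 Test agents were screened against the mec2-1 yeast strain, with defined DNA repair or cell cycle alteration. Growth was scored as inhibition against vehicle-only controls.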

[7] = NCI Yeast Anticancer Drug Screen. Data for the rad14 strain (AID 159);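 also: 0% = growth of vehicle-treated control cultures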; details: S. cerevisiae rad14 strain growth inhibition, active compounds read high
Outline: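 Compound-treated yeast with a defined DNA-repair lesion; growth inhibition normalised to vehicle-treated cultures.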

[8] = NCI Yeast Anticancer Drug Screen. Data for the sgs1 mgt1 strain (AID 161);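 also: 0% = growth of cultures given vehicle only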; details: S. cerevisiae sgs1 mgt1 strain, active compounds read high
Outline: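 Test agents were incubated with a DNA-repair-mutant yeast strain. Growth was then read and compared against vehicle-treated controls.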

[9] = NCI Yeast Anticancer Drug Screen. Data for the CLN2oe strain (AID 163);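 also: 0% = growth of vehicle-only control cultures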; details: S. cerevisiae CLN2oe strain, active compounds read high
Outline: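 Here, growth inhibition in a cell-cycle-altered yeast strain after compound exposure was quantified against vehicle control growth.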

[10] = NCI Yeast Anticancer Drug Screen. Data for the cln2 rad14 strain (AID 165);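 also: 0% = growth equal to vehicle treated cultures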; details: S. cerevisiae cln2 rad14 strain, active compounds read high
Outline: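 Growth of compound-exposed yeast (cln2 rad14 genotype) measured and expressed as inhibition relative to vehicle.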

[11] = NCI Yeast Anticancer Drug Screen. Data for the bub3 strain (AID 167); details: S. cerevisiae bub3 mutant strain, active compounds read high
Outline: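 Growth of a checkpoint-deficient yeast mutant is measured after compound exposure. Values represent inhibition relative to vehicle.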

[12] = NCI Yeast Anticancer Drug Screen. Data for the wt2 strain (AID 169);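 also: 0% = growth of vehicle-treated yeast cultures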; details: S. cerevisiae wt2 strain growth inhibition, active compounds read high
Outline: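 Genetically defined yeast strains from a DNA-repair/cell-cycle panel were used. Compound-exposed yeast growth was measured, and the inhibition was calculated relative to vehicle treatment.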

[13] = NCI Yeast Anticancer Drug Screen. Data for the mlh1 strain (AID 171);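 also: 0% = growth of vehicle-treated control cultures of the same strain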; details: S. cerevisiae mlh1 strain growth inhibition, active compounds read high
Outline: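 Here the genetically defined yeast mutant is grown with each compound, and the extent to which its growth falls below that of vehicle-exposed cells is reported.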

[14] = NCI Yeast Anticancer Drug Screen. Data for the sgs1 strain (AID 173);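 also: 0% = growth of vehicle-only control cultures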; details: S. cerevisiae sgs1 mutant, active compounds read high
Outline: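 Relative growth inhibition, referenced to vehicle, was determined in a yeast strain with a defined alteration affecting DNA damage repair or cell cycle control after compound exposure.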

[15] = NCI Yeast Anticancer Drug Screen. Data for the mlh1 rad18 strain (AID 175); details: S. cerevisiae mlh1 rad18 strain growth inhibition, active compounds read high
Outline: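 In this whole-cell yeast screen, a strain with altered DNA damage repair is challenged with compound, and its growth is measured against matched vehicle-treated controls.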

[16] = NCI Yeast Anticancer Drug Screen. Data for the rad18 strain (AID 177); details: S. cerevisiae rad18 mutant growth inhibition, active compounds read high
Outline: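 Screen uses a yeast strain with a defined lesion in DNA damage repair; compound effect is read as loss of growth compared to untreated vehicle cultures.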

[17] = at 5.0 µM (retest, dose inferred, filed as 0.5)
[18] = at 50.0 µM (retest, dose inferred, filed as 5.0)

Measured: growth inhibition

CCCCCCCCCCCCCCCCCCN(C)CC(COP(=O)([O-])OCC[N+](C)(C)C)OC (stereo not drawn)
inactive: [1]; at 1.2 µM -14% | [1]; at 3.7 µM -24% | [2]; at 1.2 µM 0% | [2]; at 3.7 µM -2% | [3]; at 1.2 µM -4% | [3]; at 3.7 µM 43% | [4]; at 1.2 µM 21% | [4]; at 3.7 µM 32% | [5]; at 1.2 µM 8% | [5]; at 3.7 µM 18% | [5]; [17] 17% | [6]; at 1.2 µM 13% | [6]; at 3.7 µM 18% | [6]; [17] 11% | [7]; at 1.2 µM 2% | [7]; at 3.7 µM 4% | [9]; at 1.2 µM 15% | [9]; at 3.7 µM 6% | [10]; [17] 22% | [11]; at 1.2 µM 9% | [11]; at 3.7 µM -8% | [11]; [17] 33% | [12]; at 1.2 µM -1% | [12]; at 3.7 µM 0% | [12]; at 11.0 µM -17% | [12]; at 33.0 µM 60% | [13]; at 1.2 µM 5% | [13]; at 3.7 µM 11% | [14]; at 1.2 µM -15% | [14]; at 3.7 µM -1% | [15]; [17] 7% | [16]; at 1.2 µM -6% | [16]; at 3.7 µM 11%
active: [1]; at 11.0 µM 97% | [1]; at 33.0 µM 98% | [1]; at 100.0 µM 98% | [2]; at 11.0 µM 97% | [2]; at 33.0 µM 99% | [2]; at 100.0 µM 99% | [3]; at 11.0 µM 98% | [3]; at 33.0 µM 98% | [3]; at 100.0 µM 98% | [4]; at 11.0 µM 97% | [4]; at 33.0 µM 99% | [4]; at 100.0 µM 98% | [5]; at 11.0 µM 98% | [5]; at 33.0 µM 98% | [5]; [18] 98% | [5]; at 50.0 µM 88.2% | [5]; at 100.0 µM 98% | [6]; at 11.0 µM 94% | [6]; at 33.0 µM 99% | [6]; [18] 99% | [6]; at 50.0 µM 93.4% | [6]; at 100.0 µM 99% | [7]; at 11.0 µM 98% | [7]; at 33.0 µM 99% | [7]; at 100.0 µM 99% | [8]; [17] 78% | [8]; [18] 99% | [8]; at 50.0 µM 91.1% | [9]; at 11.0 µM 96% | [9]; at 33.0 µM 98% | [9]; at 100.0 µM 98% | [10]; [18] 98% | [10]; at 50.0 µM 89.8% | [11]; at 11.0 µM 98% | [11]; at 33.0 µM 98% | [11]; [18] 99% | [11]; at 50.0 µM 90% | [11]; at 100.0 µM 98% | [12]; at 100.0 µM 98% | [13]; at 11.0 µM 98% | [13]; at 33.0 µM 99% | [13]; at 100.0 µM 99% | [14]; at 11.0 µM 97% | [14]; at 33.0 µM 99% | [14]; at 100.0 µM 99% | [15]; [18] 98% | [15]; at 50.0 µM 89.5% | [16]; at 11.0 µM 98% | [16]; at 33.0 µM 98% | [16]; at 100.0 µM 98%
